TRHR ag = activates the human TRH receptor | P34981 | TRHR cells, calcium flux fluo-8, FDSS agonist mode | activation, % at 2 µM | 360,000 compounds, 0.18% hits | AID 493084
Target sequence (P34981 whole entry, looked up): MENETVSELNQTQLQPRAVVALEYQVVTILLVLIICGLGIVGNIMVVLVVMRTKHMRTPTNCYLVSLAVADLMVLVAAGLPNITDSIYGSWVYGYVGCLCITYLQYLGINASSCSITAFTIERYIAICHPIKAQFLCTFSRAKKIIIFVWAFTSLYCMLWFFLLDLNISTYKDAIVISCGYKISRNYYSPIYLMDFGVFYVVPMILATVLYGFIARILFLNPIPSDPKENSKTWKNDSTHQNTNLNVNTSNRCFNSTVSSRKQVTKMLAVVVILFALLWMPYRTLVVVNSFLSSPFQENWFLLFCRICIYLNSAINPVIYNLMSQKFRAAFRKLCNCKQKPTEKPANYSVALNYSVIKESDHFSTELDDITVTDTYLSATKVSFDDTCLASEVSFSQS
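Read-out: compound-evoked intracellular calcium rise in TRHR cells, fluo-8 dye, kinetic FDSS fluorescence at 1 s/cycle following a 10-cycle baseline. Cells cultured overnight before dye loading (30 min–1.5 h, RT).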
D1 potentiator = human D1 dopamine receptor positive modulation; P21728; HEK293 TREx D1 cells, calcium flux, dopamine EC20 potentiation; potentiation, % at 10 µM; 360,000 compounds, 0.036% hits; in the data active = potentiation above about 30%
D1 antag = antagonists of human D1 dopamine receptor. P21728. HEK293 TREx D1 cells, calcium flux, dopamine EC80; stronger effect = lower value. activity change, negative = inhibition, % at 10 µM. 360,000 compounds, 3.2% hits; in the data active = activity change below about -30%
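Antagonism measured as reduced calcium response to an EC80 dopamine addition following 180 s compound pre-read; cells were inducible HEK293 Trex D1 plated overnight at 30 C, read kinetically at 1 cycle/sec.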
TRHR enhancer = allosteric enhancers of human TRH receptor. TRHR cells, fluo-8 calcium fluorescence, EC20 TRH enhancement. enhancement, % at 2 µM. 360,000 compounds, 0.66% hits. AID 493056; in the data active = enhancement above about 30%
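Enhancer read-out: after compound pinning and an initial kinetic agonist-mode read, an EC20 of TRH (10 nM final) was injected and fluo-8 calcium signal (Ex 480/Em 530) followed at 1 s/cycle for 100 cycles in TRHR-expressing cells.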
D1 agonist = human D1 receptor agonism. P21728. HEK293 T-REx D1 cells, calcium flux, agonist mode. activation, % at 2 µM. 360,000 compounds, 1% hits
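Agonism was scored from calcium flux recorded over 180 s (1 read/s) after pintool compound addition, following a 10-cycle baseline. Cells were inducible force-coupled HEK293 TREx D1, plated overnight at 30 C and loaded with no-wash calcium dye.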
Numbers stand for hits; 0 = inactive; - = not tested or not shown; ! = not active in a repeat. An excerpt weighted towards active compounds, which were near 4.7% of everything screened. Cut-off read from the data, not from the text of the source, unless noted: active = activation above about 30%; inactive = the rest.

SMILES | TRHR ag | D1 potentiator | D1 antag | TRHR enhancer | D1 agonist
S=C(NCCc1ccccc1)Nc1nccs1 | 0 | 0 | 0 | 0 | 0
CCOc1cc(CNCc2cccs2)ccc1OCC(=O)NC(C)(C)C | 0 | 0 | 0 | 0 | 0
COC(=O)c1ccc(C(=O)OC)c(NC(=O)COC(=O)c2ccc(OC)c(OC)c2OC)c1 | 0 | 0 | -86.3 | 0 | 0
O=C(Nc1nc2c(F)cc(F)cc2s1)C1CCN(C(=O)c2ccc(F)cc2)CC1 | 0 | 0 | 0 | 0 | 0
Cc1ccc2onc(CC(=O)N3CCN(c4cccc(Cl)c4)CC3)c2c1 | 0 | 0 | 0 | 0 | 0
Cc1c(NC(=O)CSc2nnnn2-c2ccc(F)cc2)c(=O)n(-c2ccccc2)n1C | 0 | 0 | 0 | 0 | 0
CCn1c(NCc2ccco2)nc2ccccc21 | 0 | 0 | 0 | 0 | 0
Cc1ccc2c(COC(=O)CNC(=O)c3ccccc3)cc(=O)oc2c1 | 0 | 0 | -50 | 0 | 0
COCCNC(=O)C(=O)Nc1ccc2nc3n(c(=O)c2c1)CCCCC3 | 0 | 0 | -52 | 0 | 0
COC1=C(Nc2ccc(OC)cc2)C(=O)c2ccccc2C1=O | 0 | 0 | 0 | 0 | 0
COc1ccc(-n2c(-c3ccco3)nc3c(cnn3-c3ccccc3C)c2=O)cc1 | 0 | 0 | -30! | 0 | 0
CCOC(=O)N1CCC(NC(=O)c2ccc3c(c2)N(Cc2ccc(Cl)cc2)C(=O)c2ccccc2S3=O)CC1 (centres undefined) | 0 | 0 | 0 | 0 | 0
CCCn1c(=N)n(CC(O)COc2cccc(C)c2)c2ccccc21 (centres undefined) | 0 | 0 | 0 | 0 | 44
CN(CC1CCN(CCc2cccc(C(F)(F)F)c2)CC1)C(=O)c1ccc(F)cc1F | 0 | 0 | 0 | 0 | 0
CN(C(=O)c1ccc(Oc2ccc([N+](=O)[O-])cc2)cc1)C1CCCCC1 | 0 | 0 | -35 | 0 | 0
CC(C)(C)NS(=O)(=O)c1ccc(OCC(=O)Nc2ccc3c(c2)OCCO3)cc1 | 0 | 0 | -30 | 0 | 0
COc1ccc2sc(N(CCCN(C)C)C(=O)c3ccc(S(=O)(=O)N(C)Cc4ccccc4)cc3)nc2c1 | 0 | 0 | 0 | 0 | 0
COc1ccc(Cl)cc1S(=O)(=O)NCc1ccc2c(c1)CCN2C(=O)c1cccc(C)c1 | 0 | 0 | 0 | 0 | 0
O=[N+]([O-])c1ccc(CNc2ccc(Cl)cc2)s1 | 0 | 0 | -37 | 0 | 0
Cc1ccc(OCc2nc(-c3ccc(C(=O)N4CCN(c5ccccc5F)CC4)cc3)oc2C)cc1 | 0 | 0 | 0 | 0 | 0
O[C@@H](c1cc(C(F)(F)F)nc2c(C(F)(F)F)cccc12)[C@H]1CCCCN1 | 0 | 0 | 0 | 0 | 44.2
CCCC(=O)OCc1cnc(C)c2oc(=O)c(C(=O)Nc3ccc(F)cc3C)cc12 | 0 | 0 | 0 | 0 | 0
CC(NCc1cccc(OCc2ccccc2)c1)C(O)c1ccccc1 (centres undefined) | 0 | 0 | - | 0 | 42
COc1ccc(OCCOc2ccc(S(=O)(=O)N3CCCC3)cc2[N+](=O)[O-])cc1 | 0 | 0 | 0 | 0 | 0
Cc1ccc(NC(=O)CCn2nc(C)c(S(=O)(=O)N3CCCCC3)c2C)cc1Cl | 0 | 0 | 0 | 0 | 0
SMILES | TRHR ag | D1 potentiator | D1 antag | TRHR enhancer | D1 agonist
COC(=O)CN(C)C(=O)c1ccccc1OC1CCN(S(C)(=O)=O)CC1 | 0 | 0 | 0 | 35 | 0
Cc1ccc(-c2noc(-c3nnn(CC(=O)Nc4cc(Cl)ccc4C)c3N)n2)cc1 | 0 | 0 | 0 | 0 | 0
O=C(Nc1cccc(S(=O)(=O)N2CCCCC2)c1)c1ccccc1NS(=O)(=O)c1ccc(F)cc1 | 0 | 0 | -52 | 0 | 41
COc1ccc(-[n+]2c(C)cc(/C=C3\Sc4ccccc4N3C)cc2C)cc1 | 73.3 | 0 | 0 | 66.2 | 78.1
COc1cccc(Cn2c(=O)n(-c3ccccc3C)c(=O)c3c2c2cc(C)ccc2n3C)c1 | 0 | 0 | 0 | 0 | 0
CCNc1nc(SCC(N)=O)nc2sc3c(c12)CCN(C)C3 | 0 | 0 | 0 | 0 | 33
CCN1CCN(c2cc3c(cc2F)c(=O)c(S(=O)(=O)c2ccc(OC)cc2)cn3CC)CC1 | 0 | 0 | 0 | 0 | 0
O=c1cc(O)c2c(=O)[nH]c(=O)n(-c3ccccc3)c2[nH]1 | 0 | 0 | 0 | 33 | 0
c1cc2c3c(cccc3c1)NC1(CCC3(CC1)Nc1cccc4cccc(c14)N3)N2 | 0 | 0 | -40 | 0 | 0
COc1ccc(C2/C=C\CN(C(=O)C3CC3)[C@H](Cc3ccccc3)C(=O)N2Cc2ccc(F)cc2)cc1 (some centres undefined) | 0 | 0 | 0 | 0 | 0
NS(=O)(=O)c1ccc(CCNc2ncnc3c2cnn3-c2cccc(Cl)c2)cc1 | 0 | 0 | -64 | 0 | 0
COCCCNC(=O)COc1ccc(Br)cc1Cl | 0 | 0 | -34.0 | 0 | 0
COc1cccc(N2CCN(C(=S)Nc3cccc(C)c3)CC2)c1 | 0 | 0 | 0 | 0 | 0
Cc1ccc(C2C(C#N)=C(N)SC(N)=C2C#N)c(C)c1 | 0 | 0 | 0 | 0 | 51.2
Clc1ccc(OCCCCCN2CCCC2)c(Br)c1 | 0 | 0 | 0 | 0 | 73
O=C(O/N=C/c1ccc2c(c1)OCO2)c1ccc([N+](=O)[O-])cc1 | 0 | 0 | 0 | 0 | 0
CCC(C(=O)OCC(=O)Nc1ccc(SC(F)F)cc1)c1ccccc1 (centres undefined) | 0 | 0 | -36 | 0 | 0
CN(CCNC(=O)c1ccc(CS(=O)(=O)c2c(Cl)cccc2Cl)o1)CCc1ccccc1 | 0 | 0 | -56 | 0 | 0
O=C(Nc1cccc2ccccc12)N1CCCN(c2c(Cl)cncc2Cl)CC1 | 0 | 0 | 0 | 0 | 0
CN(C)c1ccc(/C=C2\SC(N3CCCCC3)=NC2=O)cc1 | 0 | 0 | 0 | 0 | 37
O=C(CNC(=O)c1ccc(-c2ccccc2)cc1)OC(C(=O)Nc1cc(C(F)(F)F)ccc1Cl)c1ccccc1 (centres undefined) | 0 | 0 | 0 | 0 | 0
CCOc1ccc(CCNC(=O)CSc2nc3ccccc3nc2Cc2ccc(C)cc2)cc1OCC | 0 | 0 | 0 | 0 | 0
CCCN(CCC)C(=O)Cn1c(SCc2cccc(C(F)(F)F)c2)nc2cccnc21 | 0 | 0 | 0 | 0 | 0
Cc1ccc(NC(=O)Cn2c(C)cc(C)c(C#N)c2=O)cc1F | 0 | 0 | 0 | 0 | 0
O=C(Cc1ccc(F)cc1)N1CCC(c2nc3c(nnn3Cc3ccc(Cl)cc3)c(=O)[nH]2)CC1 | 0 | 0 | 0 | 0 | 0
SMILES | TRHR ag | D1 potentiator | D1 antag | TRHR enhancer | D1 agonist
CCOc1ccccc1C(=O)Nc1nc2c(s1)CC(C)CC2 (centres undefined) | 0 | 0 | 0 | 0 | 0
CC(=O)N1CCc2cc(S(=O)(=O)NC(Cc3ccccc3)C(=O)Nc3ccc(C)cc3C)ccc21 (centres undefined) | 0 | 0 | 0 | 0 | 0
Cn1nc(C(F)(F)F)c(CN2CC(C)(C)C2=O)c1N1CCOCC1 | 0 | 0 | -31 | 0 | 0
Cc1ccc(C)c(NC2=NC3(CCCCC3)N=C(N)N2)c1 | 0 | 0 | 0 | 0 | 0
COc1ccc(C)cc1NCc1cc(=O)oc2cc(-c3ccccc3)c(O)cc12 | 0 | 0 | -30 | 0 | 0
COc1ccc(C2/C(=C(/O)c3ccc(C)cc3)C(=O)C(=O)N2CCCN2CCOCC2)cc1 (centres undefined) | 0 | 37.3 | 0 | 0 | 0
